# Shown is part of a subset that was picked to be rich in hits.
# Pf Dd2 inh – Plasmodium falciparum Dd2 growth inhibition; P. falciparum Dd2 growth, SYBR Green, 72 h; Potency, µM (series often up to 28.9 µM), without a hit: at the top dose activity, negative = inhibition, actives largely listed as inhibitors; actives 4.3% (n = 120,000); AID 1347417; active means well fitted inhibition curve with a large enough effect;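 further: plate controls were DMSO vehicle for no effect and reference drug for full effect; nearly all actives have a fitted effect of over 65% in size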
#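 Infected erythrocytes (Dd2, 0.3% parasitemia, 2.5% hematocrit final) are added to compound in RPMI-1640/Albumax II medium, grown 72 h at 37C in low oxygen, then lysed with saponin/Triton-X containing SYBR Green and read by fluorescence.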
# * marks the source's active call; other numbers are inactive results; i = inactive; [ ] = another dose, or the depositor's remark. Potency means the concentration at half of the fitted maximal effect.
SMILES,Pf Dd2 inh
COc1ccc(-c2noc([C@@H]3C[C@H](NS(=O)(=O)c4ccccc4)CN3C)n2)cc1,i
CNC(=O)N1CCC(C2CCN(S(=O)(=O)c3ccc4c(c3)CCC4)C2)CC1 (configuration not stated),i
CCS(=O)(=O)Nc1ccc(C)n(CC(=O)N(C)Cc2ccccc2)c1=O,-8%
O=C(Nc1ccc2ncnc(N3CCCC3)c2c1)c1cccc(Br)c1,-20%
Cc1ccc(CN2CCOCCNC(=O)CC2)s1,3%
Cc1cccc(-c2cc(C(=O)O)c3c(-c4ccc(F)cc4)[nH]nc3n2)c1,7.9µM*
CN(Cc1cn(C)c2ccccc12)C1CCc2nn(CC3CC3)c(=O)n2CC1 (configuration not stated),5µM*
CC(C)N1C(=O)C2(CCCCC2)C1C(=O)N1CCN(C)CC1 (configuration not stated),-18%
COc1ccc(CN2C[C@@H](CO)[C@H](NC(=O)C3CCC3)C2)cc1,9%
O=C1NCCN1C1CCN(Cc2cccnc2)CC1,i
COc1ccc(CCNC(=O)CCn2c(=O)c3cccn3c3ccc(F)cc32)cc1OC,i
COc1cccc(C(=O)N2CCC(N(C3CCOCC3)S(C)(=O)=O)CC2)c1,22%
CC(=O)Nc1ccc(C2(C(=O)N3CCC(N4CCCCC4)CC3)CCCCC2)cc1,13µM*
CCc1ccc(CNC(=O)c2nn(-c3ccc(OC)c(Cl)c3)c(=O)c3c2c2ccccc2n3C)cc1,9%[5.79 µM]
CN(C)C[C@@H]1CN(c2ncccn2)C[C@H]1NC(=O)c1ccnn1C,15%
COc1cccc(C(CC(=O)NCCc2ccc(OC)c(OC)c2)c2c[nH]c3ccccc23)c1 (configuration not stated),-16%
CCc1noc(-c2ccn3c(CNC(=O)c4cc(Cl)ccc4OC)nnc3c2)n1,-4%
CCn1cc(CN2CC(Oc3ccc(-c4noc(-c5ccncc5)n4)cc3)C2)cn1,1.8µM*
CCOC(=O)c1ccccc1NC(=O)Nc1cc2c(cc1N1CCCC1)n(C)c(=O)n2C,-39%
CN(C)[C@@H]1CN(C(=O)c2ccccc2)CC[C@]1(O)c1ccccc1,20%[5.79 µM]
CCOC(=O)C1CCN(C(=O)c2ccc(-n3ccc4ccccc43)s2)CC1,-14%
CCc1ccc(NC(=O)Cn2c(-c3ccc(Cl)cc3)nc(C)c(CCO)c2=O)cc1,-12%
CCOc1ccc(-c2cn3c(n2)sc2cc(C(=O)NC4CCCc5ccccc54)ccc23)cc1 (configuration not stated),-20%
CCOc1ccccc1NC(=O)c1nn(-c2ccc(OC)cc2)c(=O)c2c1c1ccccc1n2C,i
Cc1cc(C)c2oc(C(=O)Nc3ccc(S(=O)(=O)N4CCCCC4)cc3)cc(=O)c2c1,23%
SMILES,Pf Dd2 inh
O=C(c1cc(-c2ccccc2)nc2ccccc12)N1CCc2c(nc[nH]c2=O)C1,-25%
Cc1ccccc1-n1nc(C)c2c1NC(=O)CSC2c1ccc(Cl)cc1 (configuration not stated),2%
CC(=O)N1CCN(C[C@@H]2C=C(C)[C@H](Cc3nnc(-c4cncn4C)o3)C[C@H]2C(C)C)CC1,-12%
COc1ccc(OCc2ccc(-c3nc(C#N)c(N4CCN(C)CC4)o3)o2)cc1,i[0.594 µM]
CC(C)(C)C1CCc2c(sc(NC(=O)c3cccc(Cl)c3)c2C(N)=O)C1 (configuration not stated),11%
CN1CCN(c2ccc(C(=O)N[C@H](c3ccccn3)C3CC(O)C3)cc2)CC1 (some centres not stated),-4%
CN1CCC(Cn2ccc3c(N4CCOCC4)nc(-c4cccc5[nH]ccc45)cc32)CC1,-25%[44.1 µM]
CCn1cc(S(=O)(=O)N2CC(Oc3ccc(-c4nc(C)no4)cc3)C2)cn1,i[5.79 µM]
Cc1ccccc1Nc1c(-c2ccccc2O)nc2sccn12,i
CN(CC1(C)CCOCC1)C(=O)c1ccc2c(c1)OCO2,16%
O=S(=O)(c1cccnc1)N1CC(c2noc(C3CCCN3CC3CC3)n2)C1 (configuration not stated),6.3µM*
Cc1ccc(CNC(=O)c2ccc3c(c2)CN(CCCc2ccc(C)o2)CCO3)cc1,-10%
COCCNC(=O)C1CC(c2ccccc2)CN(C(=O)c2ccc(OC)c(OC)c2)C1 (configuration not stated),i
COCCN1CC2CN(C(=O)CCCc3ccccc3)CC(C1)O2,11µM*
CN1C(=O)CO[C@H]2CN(Cc3ccccn3)C[C@H]21,-14%[44.1 µM]
Cc1cccc(/C=C/c2onc(C)c2S(=O)(=O)N2CCC(C(=O)N3CCCCC3)CC2)c1,-10%
CCN(C(=O)c1cc2c(Cl)nc3ccccc3c2s1)c1cccc(Cl)c1,10µM*
COc1ccc(-c2cc3ccc(O)c(CN4CCCCC4C)c3oc2=O)cc1OC (configuration not stated),7.1µM*
CCCN(CC1CCOC1)C(=O)Nc1cc(C)ccc1C (configuration not stated),i[5.79 µM]
COCCN1C(=O)c2ccccc2C(C(=O)NCc2ccc(OC)cc2)C12CCCC2 (configuration not stated),-13%
Cc1c(Cl)cccc1NC(c1ccc(F)cc1)c1nnc(-c2ccccc2)o1 (configuration not stated),i
CC(=O)Nc1ccc(CNC(=O)CN2CCN(C(C)=O)CC2)cc1,4%
O=C1c2c(nc(COc3ccccc3)n2Cc2ccccc2)NCCN1Cc1ccccc1,-34%[44.1 µM]
COc1ccc(N2C(=O)CSC23C(=O)N(Cc2ccccc2F)c2ccccc23)cc1Cl (configuration not stated),i
Cc1ccc(-c2cccc(CN3CC4CCC(C3)N4c3ccc(C(F)(F)F)cc3)c2)c(C)c1,185%
SMILES,Pf Dd2 inh
O=C1[C@@H]2C[C@@H](CN2C(=O)C2CC2)Oc2ccccc2N1Cc1ccccc1,i
COc1cccc2c1Oc1nc(-c3ccccc3)nc(SCC(=O)N3CCCCC3)c1C2,-23%
Cc1ccc(NC(=O)Cn2c(=O)n(Cc3ccco3)c(=O)c3ccccc32)c(C)c1,-2%
O=C1CC2CCN(C(=O)C3CCCCC3)CC2CCN1 (configuration not stated),i
COc1ccccc1OCc1nc2c(n1Cc1ccccc1)C(=O)N(Cc1cccc(Cl)c1)CCN2,10µM*
CN1C(=O)c2cccn2CC1CNC(=O)c1ccccc1F (configuration not stated),20%
Cc1ccc(N2CC(C(=O)Nc3ccc(Cl)cc3Cl)CC2=O)cc1 (configuration not stated),37%
O=C(N[C@@H]1CCOC[C@H]1Oc1ccccn1)c1cccc2c1OCCO2,5%
O=C(NCCn1cc(SCc2ccccc2)c2ccccc21)c1cccs1,i
COc1ccc(-c2noc(-c3cccn3CC(=O)N3CCN(c4ccccc4F)CC3)n2)cc1F,2.5µM*
Cc1ccc(-c2nnc(Nc3cccc(Cl)c3)c3ccccc23)cc1S(=O)(=O)NCC1CCCO1 (configuration not stated),10µM*
CCCCOc1ccc(CN2C(=O)C(=O)c3cc(C)ccc32)cc1OC,31%
Cn1cnnc1CCNC(=O)[C@H]1CNC[C@@H](C(=O)N2CCOCC2)C1,-11%
CC[C@H]1CN(C(=O)C2CC2)CC[C@H]1CC(=O)NCc1cccnc1,-7%[44.1 µM]

# Source: PubChem (National Center for Advancing Translational Sciences (NCATS))
